Drawing on PubChem BioAssay (NCATS), this text covers Potency for 3 compounds.

Inconclusive results are not listed. Activity calls are given as the source filed them. Calls come from the whole dose curve; as a rule, active = well fitted inhibition curve with a large enough effect; inconclusive = small, poorly fitted or top-dose-only effect, or effect the other way, or another doubt; inactive = flat fitted curve, though single readings scatter.
Potency is the fitted concentration of half-maximal effect.

The experiment in a line: qHTS Assay for Identification of Small Molecule Antagonists for Thrombopoietin (TPO) Signaling Pathway (AID 918). Note: nearly all actives have a fitted effect of over 60% in size. The note with it: TPO-dependent cell signaling reporter, antagonist mode. The procedure: NIH Molecular Libraries Screening Centers Network [MLSCN]
NIH Chemical Genomics Center [NCGC]
The thrombopoietin (TPO) signaling pathway was assayed in murine Ba/F3 cells stably transfected with the human TPO receptor and a luciferase reporter gene controlled by the Glycoprotein IIb promoter (provided by Axxam). BaF3 cells are an IL-3-dependent pro B cell line that upon TPO stimulation, undergo cell division and induce the megakaryocyte marker, Glycoprotein IIb. The assay was screened at the EC50 of TPO (26 pM) to identify inhibitors of the pathway.
NCGC Assay Protocol Summary:
Cells were maintained at 37 C and 5% CO2in RPMI with 10% fetal bovine serum, 0.5 ng/mL murine IL-3, 100U/ml penicillin and 100 ug/ml streptomycin. Prior to plating, cells were incubated overnight in medium without IL-3. Cells were plated at 250 cells/5uL/well into white solid 1536-well plates, 23 nL of compounds were delivered by a pin tool, and 1 uL of TPO (26 pM final concentration in IL-3 deficient medium) was added. Following 24 hrs of incubation at 37 C and 5% CO2, 4 uL of Steadylite detector mix (PerkinElmer) was added, the plates incubated at room temperature for 10 min and luminescence was measured for 10 s and 2X binning by a ViewLux detector (Perkin Elmer).
On to `NC[C@@H]1O[C@H](C23CC4CC(CC(C4)C2)C3)Cc2c1ccc(O)c2O`, for which the Potency was 10 µM (active).
With `O=Nc1ccc2oc(=O)ccc2c1` the figure was 5.01 µM (active); with `COC1=C(OC)C(=O)c2ccccc2C1=O`, 3.98 µM (active).
